From PubChem BioAssay (NCI)
Values joined by “and” are separate entries in the source; they are usually repeats but may differ in a detail not shown here. Identical values can stand only once. The panel holds about 79,000 compounds, 15% with a hit somewhere; the sample as a whole holds those more often. The source holds several records for some structures; these can differ, active in one and inactive in another. Active and inactive are the calls of the source. Rule as the data show it: active = growth inhibition above about 70%; inactive = the rest. Where a SMILES comes first, the peptide text is derived from it. The star is where a group is joined. Boc = CC(C)(C)OC(=O)*; Bn = c1ccc(C*)cc1

How the values were obtained:
[1] = NCI Yeast Anticancer Drug Screen. Data for the rad50 strain (AID 155);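 also: 0% = growth of vehicle-only cultures of the same strain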; details: S. cerevisiae rad50 strain growth inhibition; at 50.0 µM; stronger effect = higher value
In short: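 Genetically altered yeast (DNA repair pathway); compound treatment; growth inhibition vs vehicle ctrl.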

[2] = NCI Yeast Anticancer Drug Screen. Data for the mec2-1 strain (AID 157); details: S. cerevisiae mec2-1 strain, at 50.0 µM, stronger effect = higher value
In short: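 Test agents were screened against the mec2-1 yeast strain, with defined DNA repair or cell cycle alteration. Growth was scored as inhibition against vehicle-only controls.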

[3] = NCI Yeast Anticancer Drug Screen. Data for the sgs1 mgt1 strain (AID 161);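 also: 0% = growth of cultures given vehicle only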; details: S. cerevisiae sgs1 mgt1 strain, at 50.0 µM, stronger effect = higher value
In short: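 Test agents were incubated with a DNA-repair-mutant yeast strain. Growth was then read and compared against vehicle-treated controls.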

[4] = NCI Yeast Anticancer Drug Screen. Data for the cln2 rad14 strain (AID 165);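 also: 0% = growth equal to vehicle treated cultures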; details: S. cerevisiae cln2 rad14 strain, at 50.0 µM, stronger effect = higher value
In short: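 Growth of compound-exposed yeast (cln2 rad14 genotype) measured and expressed as inhibition relative to vehicle.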

[5] = NCI Yeast Anticancer Drug Screen. Data for the bub3 strain (AID 167); details: S. cerevisiae bub3 mutant strain, at 50.0 µM, stronger effect = higher value
In short: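 Yeast carrying a defined mutation is treated with each compound, and growth is compared with that of vehicle-exposed cells to give inhibition.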

[6] = NCI Yeast Anticancer Drug Screen. Data for the mlh1 rad18 strain (AID 175); details: S. cerevisiae mlh1 rad18 strain growth inhibition; at 50.0 µM; stronger effect = higher value
In short: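 In this whole-cell yeast screen, a strain with altered DNA damage repair is challenged with compound, and its growth is measured against matched vehicle-treated controls.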

Measured: growth inhibition

COC1OCC(OC(=O)c2ccccc2)C(OC(=O)c2ccccc2)C1OC(=O)c1ccccc1 (stereo unspecified)
inactive: [1] 7.5% and 19.6% | [2] 1.15% and -3.25% | [3] 15.7% and -3.7% | [4] 19.5% and -0.3% | [5] -1.55% and -3.65% | [6] 6.15% and -8.55%

O=S(=O)(O)NC1CCCCC1
inactive: [1] 29.4% and 4.8% | [2] 16.2% and -1.15% | [3] -7.7% and -4.9% | [4] -50.7% and -6.3% | [5] 11.4% and 10.1% | [6] 11.8% and -9.45%

NC(CCCc1ccccc1)C(=O)O (stereo unspecified)
inactive: [1] 7.05% and 3.35% | [2] -7.4% and 0.65% | [3] -5.15% and 1.45% | [4] -77% and -22.5% | [5] 20.6% and -1.2% | [6] -26.9% and -10%

Oc1ccc2ccccc2c1CNCc1c(O)ccc2ccccc12
inactive: [1] -1.45% and 2.85% | [2] -7.9% and -34.8% | [3] 6% and 1.7% | [4] -23.4% and -2.4% | [5] 26.5% and -20.8% | [6] -8.15% and -9.85%

CC(=O)OCC1OC(Sc2nc(-c3ccc(C)cc3)c(C#N)c(=O)n2C2OC(COC(C)=O)C(OC(C)=O)C(OC(C)=O)C2OC(C)=O)C(OC(C)=O)C(OC(C)=O)C1OC(C)=O (stereo unspecified)
inactive: [1] 5% and -9.15% | [2] 7.65% and -9.45% | [3] -3.1% and 20.9% | [4] -32% and 10.2% | [5] 7.2% and 20.1% | [6] -7.8% and -34.5%

O=S(=O)(O)c1cc(N=Nc2cc(S(=O)(=O)O)c3cccnc3c2O)ccc1/C=C/c1ccc(N=Nc2cc(S(=O)(=O)O)c3cccnc3c2O)cc1S(=O)(=O)O
inactive: [1] -16.7% and 18.6% | [2] -17.4% and 7.65% | [3] -26.5% and 7.4% | [4] -24.4% and -55.5% | [5] -18.6% and -62.5% | [6] -111% and -27.9%

CC(=O)OCC(OC(C)=O)C(OC(C)=O)C(OC(C)=O)C(C=NN(C(C)=O)S(=O)(=O)c1ccc(/C=C2\NC(=O)N(C)C2=O)cc1)OC(C)=O (stereo unspecified)
inactive: [1] 10.8% and 20.4% | [2] 5.25% and -9.85% | [3] 19.9% and 15.7% | [4] 12.8% and 33.5% | [5] 12.7% and 12.6% | [6] 22.8% and 12.1%

COC1OC2COC(c3ccccc3)OC2C(OC(C)=O)C1OC(C)=O (stereo unspecified)
inactive: [1] 15.4% and 5.85% | [2] 10.2% and 6.9% | [3] 2.1% and 4.05% | [4] 2.4% and 2.9% | [5] 38.8% and 10% | [6] 19.9% and -14.9%

Cc1ccc(S(=O)(=O)Oc2cc(N)c3c(n2)CCC3)cc1
inactive: [1] -4.7% and 5.5% | [2] -13.6% and -7.8% | [3] 7.8% and -23.3% | [4] -48.2% and 6.55% | [5] -16.2% and -0.65% | [6] -3.45% and 0.5%

Nc1c2c(nc3ccccc13)CCCC2 (tested in a mixture with another compound)
inactive: [1] -7.95% and -12.2% | [2] -20.4% and -22.8% | [3] -14.9% and -14% | [4] 9.6% and 9.4% | [5] -21.2% and -18.6% | [6] -11.7% and -0.1%

CNC(=O)C(CC(C)C)NC(=O)C(C)NC(=O)C(Cc1ccc(OCc2ccccc2)cc1)NC(=O)C(COCc1ccccc1)NC(=O)OC(C)(C)C (stereo unspecified) (Boc-S(Bn)Y(Bn)AL-NHMe; configuration not given here)
inactive: [1] -7.2% and -29.6% | [2] -17.5% and -21.1% | [3] -20.1% and -17% | [4] 17.1% and 6.9% | [5] 25% and -1.35% | [6] 1.1% and -0.25%

O=C(O)C1C2OC(C(Br)C2Br)C1C(=O)O (stereo unspecified)
94.5% (active) and -11.8% (inactive): [5]
71.8% (active) and 12.1% (inactive): [4]
inactive: [1] -12.3% and -7.9% | [2] 15.1% and -12.1% | [3] -2.45% and -26.4% | [6] 13.9% and -0.15%

CN(C)C
inactive: [1] 17.1% and 2.45% | [2] -30.6% and -27.2% | [3] 10.4% and -17.1% | [4] -3.8% and -97.7% | [5] 9.8% and -21.9% | [6] 7.8% and -135%

COc1ccc(C(C)=O)cc1OC
inactive: [1] -0.95% and 6.35% | [2] -7.9% and -3.4% | [3] -1.4% and -3.3% | [4] 2.75% and -6.5% | [5] 3.25% and 2.6% | [6] -4.15% and 1.65%

CSCCC(NC(=O)CN)C(=O)O (stereo unspecified)
inactive: [1] 8.7% and -6.35% | [2] -14.6% and -11.8% | [3] 3% and -2.45% | [4] 14.4% and 0.15% | [5] -7.15% and -13.8% | [6] 5.35% and -7.05%

NC(N)=N/N=C(/C=N/N=C(N)N)C(O)C(O)CO (stereo unspecified)
inactive: [1] -11% and -10.4% | [2] -1.95% and -8.1% | [3] -7.6% and 3.3% | [4] -39.3% and -17.4% | [5] -18.1% and -13.7% | [6] -20.4% and -19.9%

O=[N+]([O-])c1ccc(Cc2ccccc2)cc1
inactive: [1] -2.8% and -37.1% | [2] -32.1% and -23.9% | [3] 7.7% and -11.6% | [4] 3.2% and -9.15% | [5] 13.8% and -11.9% | [6] -30.9% and -14.7%

CCCC(=O)Oc1ccccc1C(C)C
inactive: [1] 12.5% and 2.75% | [2] 11.9% and -21.8% | [3] 11% and -5.25% | [4] 14.1% and -8.9% | [5] 6.8% and -0.15% | [6] 1.65% and -19.6%

CC(O)COc1ccc(C2CCCCC2)cc1 (stereo unspecified)
inactive: [1] 27.9% and 8% | [2] 10.4% and -21.6% | [3] 7.3% and 16.4% | [4] -10.2% and -25.9% | [5] -2.55% and -5.5% | [6] -11.6% and 13%

CSCCC(N)C(=O)NCC(=O)O (stereo unspecified)
inactive: [1] -13.8% and -37.5% | [2] -22.9% and -23.1% | [3] -10.8% and 1.4% | [4] 2.9% and -35.9% | [5] -16.1% and -12% | [6] -11.4% and -8.65%

OCC1OCOC2C(CO)OCOC12 (stereo unspecified)
inactive: [1] -9.2% and -8.3% | [2] -21.4% and -3.75% | [3] -9.95% and 15.6% | [4] 0.65% and -36.2% | [5] -13.8% and -4.7% | [6] -4.7% and -3.1%
